Screen size: about 1,500 compounds; about 100 (6.7%) were called active. About 7% were inconclusive and are not listed. This excerpt belongs to a sample that is enriched for actives. Values without a mark were called inactive. The call rests on the fitted dose curve; in most records, active means well fitted inhibition curve with a large enough effect; inconclusive means small, poorly fitted or top-dose-only effect, or effect the other way; inactive means flat fitted curve, though single readings scatter.
The compounds below were run against Runt-related transcription factor 1 (Homo sapiens) + Core-binding factor subunit beta (Homo sapiens) (UniProt Q01196+Q13951) (assay: qHTS Assay for Compounds Blocking the Interaction Between CBF-beta and RUNX1 for the Treatment of Acute Myeloid Leukemia: Hit Validation). Details: AlphaScreen CBFb-His/RUNX1-biotin binding; series mostly up to 59.8 µM; activity, negative = inhibition: at the top concentration.
Chain of Runt-related transcription factor 1 (Homo sapiens) + Core-binding factor subunit beta (Homo sapiens) (Q01196 whole entry, looked up): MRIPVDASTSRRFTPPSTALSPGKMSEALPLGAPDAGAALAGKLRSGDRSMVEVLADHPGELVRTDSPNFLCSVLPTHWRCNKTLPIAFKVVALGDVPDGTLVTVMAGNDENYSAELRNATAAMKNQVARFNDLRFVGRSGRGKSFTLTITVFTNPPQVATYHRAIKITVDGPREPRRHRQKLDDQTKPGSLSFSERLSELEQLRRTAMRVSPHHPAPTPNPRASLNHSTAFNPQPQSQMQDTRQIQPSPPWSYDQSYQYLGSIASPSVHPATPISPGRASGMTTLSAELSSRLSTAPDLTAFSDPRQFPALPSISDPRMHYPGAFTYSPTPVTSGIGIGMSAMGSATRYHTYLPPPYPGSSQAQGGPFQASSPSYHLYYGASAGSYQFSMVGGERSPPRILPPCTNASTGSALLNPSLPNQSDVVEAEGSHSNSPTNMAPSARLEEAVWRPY
Chain of Runt-related transcription factor 1 (Homo sapiens) + Core-binding factor subunit beta (Homo sapiens) (Q13951 whole entry, looked up): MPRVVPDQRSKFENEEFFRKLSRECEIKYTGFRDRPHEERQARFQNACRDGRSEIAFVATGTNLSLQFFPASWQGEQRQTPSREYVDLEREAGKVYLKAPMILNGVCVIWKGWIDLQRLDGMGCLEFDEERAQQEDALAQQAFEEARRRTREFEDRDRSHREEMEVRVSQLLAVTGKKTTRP
Procedure, shortened: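 Compounds were added to a premixed CBF-beta-His/RUNX1-biotin complex (30 nM each, 20 min) for 15 min. Nickel and streptavidin AlphaScreen beads followed for 90 min at room temperature, with emission at 440 nm […].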
COc1ccc(NS(=O)(=O)c2ccc3c(c2)CCO3)cc1 was tested, and the “activity, negative = inhibition” value was -11.6%.
With O=C(/C=C/c1ccccc1)c1c[nH]c2ccccc12 the “activity, negative = inhibition” value was -1.47%.
O=C1CSC(=S)N1/N=C/c1ccc(O)c(O)c1O was tested, and the Potency was 0.562 µM (active).
With CC(C)(C)c1ccc(NC(=O)c2ccsc2)cc1 the “activity, negative = inhibition” value was 6.68%.
In the case of Cc1ccncc1C(N)=O, the “activity, negative = inhibition” value is reported as -0.629%.
With CC1=NN(c2nc3ccccc3s2)C(O)(C(F)(F)F)C1 (stereo not drawn) the “activity, negative = inhibition” value was -0.882%.
For COc1ccc(N/C=C2\C(=O)c3c(sc(C)c3C)N(C)S2(=O)=O)cc1, the “activity, negative = inhibition” value was 1.6%.
Nc1nc(-c2ccccc2)c(N=Nc2cccc3ccccc23)s1 was tested, and the Potency was 1.94 µM (active).
With CC(C)(C)C(=O)Nc1ccc(NC(=O)C(C)(C)C)cc1 the “activity, negative = inhibition” value was 10.3%.
In the case of CCOc1ccc(N2C(=O)CC(NNc3nc4ccccc4s3)C2=O)cc1 (stereo not drawn), the “activity, negative = inhibition” value is reported as 5.71%.
For Nc1cccnc1Oc1ccccc1F, the “activity, negative = inhibition” value was -2.77%.
O=C(NC(=S)NNC(=O)c1cnccn1)c1ccc(F)cc1 was tested, and the Potency was 2 µM (active).
In the case of COc1ccccc1NC(=S)NCC1CCC(CNC(=S)Nc2ccccc2OC)CC1 (stereo not drawn), the “activity, negative = inhibition” value is reported as -2.72%.
In the case of Cc1cccc(C)c1NC(=S)N(CCN(C)C)C(C)c1ccccn1 (stereo not drawn), the Potency is reported as 4.86 µM (active).
For CCOC(=O)c1c(C)n(C)c2ccc(OC)c(NC(=O)CCN3CCC(Cc4ccccc4)CC3)c12, the “activity, negative = inhibition” value was -15.5%.
COc1ccc(/C(C)=N/NC(=O)Cn2nc([N+](=O)[O-])cc2C)cc1 was tested, and the “activity, negative = inhibition” value was -7.96%.
With Cc1cc(=O)cc2oc3cc(N)c(-c4c(C)cc(O)cc4O)c(C)c3nc1-2 the Potency was 8.88 µM (active).
CC1(C)C(CC2OCC(CN3CCCCC3)O2)[C@H]2CC[C@@H]1C2 (stereo partly drawn) was tested, and the “activity, negative = inhibition” value was -2.34%.
With Cc1ccc(NC(=S)Nc2ccccn2)cc1C the “activity, negative = inhibition” value was -4.63%.
CCCc1nc2sc3ccccc3c(=O)c2c(=O)n1Cc1ccc(OC)cc1 was tested, and the “activity, negative = inhibition” value was 4.52%.
For CC(=O)c1cc(C#N)c(SCc2ccccn2)nc1C, the “activity, negative = inhibition” value was -7.25%.
COCCCN1CCN(C2Cc3ccccc3Sc3ccc(Cl)cc32)CC1 (stereo not drawn) was tested, and the Potency was 12.2 µM (active).
With CCCCc1cc(=O)oc2c(C)c(OCc3nn[nH]n3)ccc12 the “activity, negative = inhibition” value was -4.17%.
O=C(O)/C=C/C(=O)Nc1ccc(Cl)cc1C(=O)c1ccccc1 was tested, and the “activity, negative = inhibition” value was -3.57%.
With Nc1ccc(C(=O)C(=O)c2ccc(N)cc2)cc1 the “activity, negative = inhibition” value was 4.27%.
O=S(=O)(Nc1nc(SCc2ccc(Cl)cc2)n[nH]1)c1ccccc1 was tested, and the “activity, negative = inhibition” value was -15.9%.
In the case of COc1cccc2c1NC(C(=O)O)C1CC=CC21 (stereo not drawn), the Potency is reported as 14.1 µM (active).
With COC(=O)[C@H](CCSC)NC(=O)Nc1cc(OC)cc(OC)c1 the “activity, negative = inhibition” value was -12.2%.
In the case of Cc1cccc(C)c1NC(=S)N1CC(C)OC(C)C1 (stereo not drawn), the “activity, negative = inhibition” value is reported as -4.3%.
Nc1ncccc1OCc1ccc(Cl)c(Cl)c1 was tested, and the “activity, negative = inhibition” value was -2.93%.
In the case of CCCCC(=O)Nc1ccc(NC(=S)NC(=O)c2ccco2)cc1OC, the “activity, negative = inhibition” value is reported as -5.89%.
In the case of CSC(=Nc1ccccc1)Nc1ccccc1, the “activity, negative = inhibition” value is reported as -0.945%.
With CCOc1ccc(Nc2nc(N)nc(CSC(=S)N3CCOCC3)n2)cc1 the “activity, negative = inhibition” value was -12.1%.
For Cn1c(=O)c2c(Nc3ccc(F)cc3)cc(=O)n(-c3ccccc3)c2n(C)c1=O, the “activity, negative = inhibition” value was -4.15%.
With CCCCn1cc([N+](=O)[O-])nc1C the “activity, negative = inhibition” value was -5.88%.
For CCN(CC)CCN1C(=O)C(=O)/C(=C(/O)c2ccc3c(c2)CC(C)O3)C1c1ccc(OC)cc1 (stereo not drawn), the “activity, negative = inhibition” value was -3.3%.
In the case of CC(C)(C)OC(=O)N1Cc2cc3ccccc3nc2C1CO (stereo not drawn), the “activity, negative = inhibition” value is reported as -2.12%.
With Cc1ccccc1-c1noc(-c2ccccc2C(=O)NCC2CCCO2)n1 (stereo not drawn) the “activity, negative = inhibition” value was -6.51%.
CCOC(=O)Cc1csc(NC(=O)Cc2ccc(Br)cc2)n1 was tested, and the “activity, negative = inhibition” value was -4.76%.
In the case of O=S(=O)(c1ccc2nc(-c3ccco3)c(-c3ccco3)nc2c1)N1CCOCC1, the Potency is reported as 5.46 µM (active).
With COC(=O)c1cc(NS(=O)(=O)c2ccc(F)cc2)ccc1N1CCOCC1 the “activity, negative = inhibition” value was 0.969%.
For Cc1oc(S(=O)(=O)N2CCCCC2)cc1NC(=O)Nc1ccc(F)cc1, the “activity, negative = inhibition” value was -4.08%.
With COC(=O)c1ccc(OC)c(OC)c1Cl the “activity, negative = inhibition” value was -1.98%.
S=C(N/N=C/c1cccc2ccccc12)Nc1cccc(Cl)c1 was tested, and the “activity, negative = inhibition” value was -12.9%.
For CCOc1ccc(NC(=O)CSc2ccc(-c3ccccn3)nn2)cc1, the Potency was 5.01 µM (active).
With COc1ccc(/C=N/NC(=S)Nc2cc(C(F)(F)F)ccc2Cl)cc1 the “activity, negative = inhibition” value was 10.6%.
In the case of Cc1ccc(Cn2nc(C)cc2C(=O)Nc2ccc(Cl)cc2)cc1, the “activity, negative = inhibition” value is reported as -3.08%.
With CCn1c(NC(=O)c2ccccc2F)c(-c2cccs2)c(=O)c2ccccc21 the “activity, negative = inhibition” value was -8%.
With Cc1c(Cl)cccc1NC(=S)N(CCN(C)C)C(C)c1ccccn1 (stereo not drawn) the Potency was 4.34 µM (active).
With CSc1nc2cc(S(=O)(=O)N3CCCCC3)ccc2s1 the “activity, negative = inhibition” value was -1.3%.
CC(=O)Oc1cc(-c2coc3cc(OC(C)=O)c(OC(C)=O)c(OC(C)=O)c3c2=O)cc(OC(C)=O)c1OC(C)=O was tested, and the Potency was 1 µM (active).
In the case of Cc1ccc(CN(C(=O)c2cc(=O)c3cc(C)cc(C)c3o2)C2CCS(=O)(=O)C2)cc1 (stereo not drawn), the “activity, negative = inhibition” value is reported as 4.59%.
For O=[N+]([O-])c1ccccc1CSc1ccccn1, the “activity, negative = inhibition” value was 1.85%.
In the case of CC1(C)CC(=O)C2=C(C1)OC(N)=C(C#N)[C@@H]2c1ccccc1[N+](=O)[O-], the “activity, negative = inhibition” value is reported as -5.53%.
COC(=O)Cc1[nH]c(=O)[nH]c1C(=O)OC was tested, and the “activity, negative = inhibition” value was -2.87%.
COc1ccc2[nH]c(=O)c(CN(C(=O)c3cccnc3)c3ccc(C)cc3C)cc2c1 was tested, and the “activity, negative = inhibition” value was -3.33%.
CC(=O)NCC1(O)CCCC(C)C1 (stereo not drawn) was tested, and the “activity, negative = inhibition” value was -8.56%.
With CCOC(=O)/C(C#N)=C/Nc1cc(F)ccc1C the “activity, negative = inhibition” value was -3.99%.
In the case of COc1ccccc1C1CCN(C(=O)c2ccco2)CC1, the “activity, negative = inhibition” value is reported as -1.76%.
With O=C(NC(=S)NNC(=O)c1ccccc1O)c1ccco1 the Potency was 1.26 µM (active).
With CCC1(C)N=C(N)Nc2nc3cc(C)c(C)cc3n21 (stereo not drawn) the “activity, negative = inhibition” value was -2.57%.
In the case of O=C(c1ccc(Cn2cc(Cl)c([N+](=O)[O-])n2)cc1)N1CCN(Cc2ccccc2)CC1, the “activity, negative = inhibition” value is reported as -5.87%.
CC(C)(C)c1ccc(NC(=S)NCc2cccnc2)cc1 was tested, and the “activity, negative = inhibition” value was -3.62%.

Source: PubChem BioAssay AID504374 (National Center for Advancing Translational Sciences (NCATS), 2011)
Further: nearly all actives have a fitted effect of over 60% in size.
On the % scale 0 is the no-effect control and ±100 the full control effect; potency means the concentration at half of the fitted maximal effect.
